Bioassay records as filed in PubChem.
LGR2 inh: Drosophila LGR2 receptor signaling inhibition; HEK293 LGR2, CRE-luciferase, bursicon-stimulated, 4 h; inhibition, % at 9.99 µM; 0.35% of 380,000 active;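 active = drop in luminescence signal, shown as inhibition above about 50% in the replicate tests, limit read from the data, passing the limit was not always enough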;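 note: agonist challenge used bursicon conditioned medium at about half maximal strength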
TROY signal inh: TROY signaling inhibition; Q293 LMP1-TROYcd NF-kB luciferase reporter, 4 h; inhibition, % at 10 µM; 0.98% of 360,000 active;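 active = compounds whose plate-normalised and pattern-corrected inhibition of the luciferase reporter signal at the single screening dose is 50% or more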
TWEAK-Fn14 inh: inhibitors of TWEAK-Fn14 interaction signaling | TWEAK-stimulated Fn14 reporter cells, luciferase luminescence, 8 h | 2% of 360,000 active | AID 1159606 | inhibition, % at 10 µM; in the data active = inhibition above about 50%
HSP90 inh: inhibitors of HSP90 luciferase refolding in rabbit reticulocyte lysate. inhibition, % at 5.6 µM. 0.91% of 290,000 active. luciferase refolding luminescence, 3 h;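 active = inhibition above the screen-wide mean plus 3 SD, computed separately per campaign, cut at about 16% in these data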;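 note: 0% = DMSO wells and 100% = 60 µM geldanamycin wells; inhibitors lower the luminescence because luciferase stays unfolded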
* = called active by the depositor. A selection: hits, their analogues and other compounds. The true share with any hit is near 2.2%.

`CC(=O)Oc1ccc2c(=O)c(-c3nc4ccccc4s3)coc2c1` gave LGR2 inh 17, TROY signal inh 53*, TWEAK-Fn14 inh 83* and HSP90 inh -1.
`CCN(c1cccc(C)c1)S(=O)(=O)c1ccc2c(c1)CCN2C(C)=O` gave TROY signal inh 35, TWEAK-Fn14 inh 93* and HSP90 inh 2.
`O=C(O)c1cccc(N/N=C/c2cccs2)c1` gave LGR2 inh 100*, TROY signal inh -63, TWEAK-Fn14 inh 49 and HSP90 inh 52*.
Screening C[C@@H]1CN([C@@H](C)CO)C(=O)c2cccc(NC(=O)CCCCCC(=O)Nc3ccccc3N)c2O[C@H]1CN(C)Cc1ccc(Oc2ccccc2)cc1 returned LGR2 inh -2.
Screening O=C1CNC[C@@H]2[C@@H](c3ccc(-c4ccccc4F)cc3)[C@H](CO)N12 returned LGR2 inh 3.
For Oc1ccc(Cn2ccnc2)c2cccnc12 the results were LGR2 inh -19, TROY signal inh 0, TWEAK-Fn14 inh -5 and HSP90 inh 4.
Screening N#Cc1ccccc1Cn1cc(/C=C/[N+](=O)[O-])c2ccccc21 returned LGR2 inh 69*, TROY signal inh 24, TWEAK-Fn14 inh 50 and HSP90 inh 7.
CCN(Cc1ccccc1)c1ccc(/C=N/NC(=O)c2cccc(S(=O)(=O)N3CCOCC3)c2)cc1 was read as LGR2 inh 34, TROY signal inh 26, TWEAK-Fn14 inh 69* and HSP90 inh 6.
`COc1cc(OC)cc(C(=O)N2CCCc3ccccc32)c1` gave LGR2 inh -5, TROY signal inh 41, TWEAK-Fn14 inh 52* and HSP90 inh 6.
For CC(C)NC(=O)N(C)C[C@H]1Oc2ncc(C#Cc3ccc(F)cc3)cc2C(=O)N([C@@H](C)CO)C[C@H]1C the results were LGR2 inh -22.
`O=[N+]([O-])c1ccc(NN=Cc2cccc(O)c2)nc1` gave LGR2 inh -63, TROY signal inh -30 and TWEAK-Fn14 inh 16.
For CCOC(=O)CCc1ccc(NC(=O)/C=C/c2ccc([N+](=O)[O-])o2)cc1 the results were LGR2 inh 18, TROY signal inh -9 and TWEAK-Fn14 inh 77*.
CS(=O)(=O)c1nc(-c2ccc(Br)cc2)cc(-c2ccccc2)c1C#N was read as TROY signal inh 63*, TWEAK-Fn14 inh 39 and HSP90 inh -4.
For Cc1cc(-c2nc3cc(F)ccc3s2)ccc1N the results were LGR2 inh 64*, TROY signal inh 34 and TWEAK-Fn14 inh 75*.
For CC(O)c1cccc(NC(=O)CC(c2ccccc2)c2ccccc2)c1 (stereo not drawn) the results were LGR2 inh 9, TROY signal inh -2, TWEAK-Fn14 inh 86* and HSP90 inh -2.
For C[C@@H]1CN([C@@H](C)CO)C(=O)c2cc(C3=CCCC3)cnc2O[C@H]1CN(C)C(=O)c1ccncc1 the results were LGR2 inh -2.
Screening CCN(CC)S(=O)(=O)c1ccc(/C=C/C(=O)Nc2ccc(F)c(F)c2F)cc1 returned LGR2 inh -15, TROY signal inh 7, TWEAK-Fn14 inh 39 and HSP90 inh -1.
Screening CC(OC(=O)/C=C/c1cccs1)C(=O)Nc1ccc(S(N)(=O)=O)cc1 (stereo not drawn) returned LGR2 inh 23, TROY signal inh -5, TWEAK-Fn14 inh 5 and HSP90 inh 4.
COc1ccc(S(=O)(=O)Nc2ccc3c(c2)CC(=O)N([C@@H](C)CO)C[C@H](C)[C@@H](CN(C)C(=O)NC2CCCCC2)O3)cc1 was read as LGR2 inh -26.
Cc1ccc2cc(CN(Cc3ccco3)C(=O)c3ccccc3)c(=O)[nH]c2c1C was read as TROY signal inh -14, TWEAK-Fn14 inh -11 and HSP90 inh 3.
For COc1ccc(/C=C2\SC(=N)N(c3nccs3)C2=O)cc1OC the results were LGR2 inh -16, TROY signal inh 5, TWEAK-Fn14 inh -7 and HSP90 inh 2.
For O=S(=O)(Nc1ccc(N=Nc2ccc(O)c3ccccc23)cc1)c1ccccc1 the results were LGR2 inh 13, TROY signal inh 37, TWEAK-Fn14 inh 45 and HSP90 inh 0.
COc1ccccc1C#Cc1ccc([C@H]2[C@H](C#N)N(C(=O)C3CCCCC3)[C@H]2CO)cc1 was read as LGR2 inh 83*.
For COc1ccc(CCn2c(N)c(C(=O)NCc3ccco3)c3nc4ccccc4nc32)cc1 the results were LGR2 inh -1, TROY signal inh 65*, TWEAK-Fn14 inh 61* and HSP90 inh 1.
`Cc1cc(C)cc(Nc2nc3ccccc3c(=O)[nH]2)c1` gave LGR2 inh -24, TROY signal inh -29, TWEAK-Fn14 inh -3 and HSP90 inh 1.
For CN(CC(=O)O)S(=O)(=O)c1cc(Cl)ccc1Cl the results were LGR2 inh -7, TROY signal inh 57*, TWEAK-Fn14 inh 39 and HSP90 inh 0.
For COc1ccc(CNCCC(c2ccc(F)cc2)c2ccc(OC)cc2)cc1 (stereo not drawn) the results were LGR2 inh 10, TROY signal inh 3, TWEAK-Fn14 inh -13 and HSP90 inh 2.
Screening N#CC1=C(N)Oc2n[nH]c(-c3cccs3)c2C1c1ccccc1C(=O)O (stereo not drawn) returned LGR2 inh -2, TROY signal inh 8, TWEAK-Fn14 inh -25 and HSP90 inh 7.
`Nc1nc(-c2ccc(C(=O)O)cc2)cs1` gave TROY signal inh -11, TWEAK-Fn14 inh -11 and HSP90 inh 2.
Screening COc1ccc(-c2cn3c(C)c(C(=O)N4CCN(c5ccc(F)cc5)CC4)sc3n2)cc1 returned LGR2 inh -17, TROY signal inh 11, TWEAK-Fn14 inh -12 and HSP90 inh 68*.
`CC(=O)NC(=S)Nc1sc2c(c1C#N)CCCCC2` gave LGR2 inh 21, TROY signal inh 59*, TWEAK-Fn14 inh 67* and HSP90 inh 4.
`C[C@@H]1CN([C@H](C)CO)C(=O)c2cc(C#CCN(C)C)cnc2O[C@H]1CN(C)Cc1cccc(C(=O)O)c1` gave LGR2 inh 10.
Screening CN(C)C(=O)c1cccc(-c2cnc3c(NC=O)cc(-c4cccc(C(F)(F)F)c4)cn23)c1 returned LGR2 inh 16, TROY signal inh 34 and TWEAK-Fn14 inh 63*.
C[C@@H]1CCCCO[C@@H](CN(C)C)[C@@H](C)CN([C@@H](C)CO)C(=O)c2cc(NC(=O)CCC(F)(F)F)ccc2O1 was read as LGR2 inh 0.
`COc1cc(/C=N/Nc2ccc(C(=O)O)cc2)cc(OC)c1OC` gave LGR2 inh -20, TROY signal inh -54, TWEAK-Fn14 inh -14 and HSP90 inh 11.
O=C(CCN1C(=O)NC2(CCCC2)C1=O)Nc1ccc(-c2nc3ccccc3s2)cc1 was read as LGR2 inh 3, TROY signal inh 43 and TWEAK-Fn14 inh 60*.
For COc1cc(C(=O)Nc2nc3ccc(C)cc3s2)ccc1OCc1c(C)noc1C the results were TROY signal inh -19, TWEAK-Fn14 inh 50* and HSP90 inh -4.
Screening Oc1ccc(-c2nc3ccccc3s2)cc1 returned LGR2 inh -44, TROY signal inh -66, TWEAK-Fn14 inh 35 and HSP90 inh 9.
